Screening data from PubChem.
This is a sample that favours compounds with a hit; in the whole collection about 12% have one here.
ALDH1A1 inh = qHTS Assay for Inhibitors of Aldehyde Dehydrogenase 1 (ALDH1A1); Aldehyde dehydrogenase 1A1 (Homo sapiens), P00352; Purified ALDH1A1, NADH fluorescence, propionaldehyde substrate; Potency, µM (titrated, usually from 75.3 µM), for inactives: top-dose activity, negative = inhibition, usual class: inhibitors; 7.3% of 220,000 active; AID 1030, 2008; active = well fitted inhibition curve with a large enough effect, not every such curve was filed as active; inconclusive = small, poorly fitted or top-dose-only effect, or another doubt; inactive = no such curve, though single readings can be large or run the other way;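 also: plate controls were no enzyme wells and a reference inhibitor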
VP16 counter = VP16 counterscreen qHTS for inhibitors of ROR gamma transcriptional activity | Potency, µM (doses to about 53.6 µM), inactives show at the top dose activity, negative = inhibition, most hits filed as inhibitors | Drosophila S2 Gal4-VP16 UAS-luciferase, luminescence, 20 h | 3.5% of 310,000 active;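 also: Gal4-VP16 expression switched on by copper sulfate through the metallothionein promoter; nearly all actives have a fitted effect of over 50% in size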
RORgamma inh = qHTS for inhibitors of ROR gamma transcriptional activity. AID 2551, 2010. Potency, µM (titrated, usually from 53.6 µM), for inactives: top-dose activity change, negative = inhibition, hits mostly inhibitors. Nuclear receptor ROR-gamma (Mus musculus), P51450. Drosophila S2 Gal4-RORgamma UAS-luciferase reporter, 20 h. 5.4% of 310,000 active; also: nearly all actives have a fitted effect of over 60% in size
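Luminescence from a UAS-regulated Photinus luciferase reporter in stably transfected Drosophila Schneider cells is measured; decreased signal marks ROR gamma inhibition. Fusion expression is induced by 700 uM copper sulfate for 20 hr.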
PLK1 PBD block = qHTS for Inhibitors of PLK1-PDB (polo-like kinase 1 - polo-box domain): Primary Screen. Serine/threonine-protein kinase PLK1 (Homo sapiens), P53350. Plk1 PBD binding of FITC phosphopeptide, fluorescence polarization. Potency, µM, inactives show max response, negative = inhibition, actives largely listed as inhibitors. 2.8% of 360,000 active. AID 720504, 2013; also: series mostly up to about 57 µM; nearly all actives have a fitted effect of over 65% in size
Target sequence (P53350 whole entry, looked up, the tested form may be a part): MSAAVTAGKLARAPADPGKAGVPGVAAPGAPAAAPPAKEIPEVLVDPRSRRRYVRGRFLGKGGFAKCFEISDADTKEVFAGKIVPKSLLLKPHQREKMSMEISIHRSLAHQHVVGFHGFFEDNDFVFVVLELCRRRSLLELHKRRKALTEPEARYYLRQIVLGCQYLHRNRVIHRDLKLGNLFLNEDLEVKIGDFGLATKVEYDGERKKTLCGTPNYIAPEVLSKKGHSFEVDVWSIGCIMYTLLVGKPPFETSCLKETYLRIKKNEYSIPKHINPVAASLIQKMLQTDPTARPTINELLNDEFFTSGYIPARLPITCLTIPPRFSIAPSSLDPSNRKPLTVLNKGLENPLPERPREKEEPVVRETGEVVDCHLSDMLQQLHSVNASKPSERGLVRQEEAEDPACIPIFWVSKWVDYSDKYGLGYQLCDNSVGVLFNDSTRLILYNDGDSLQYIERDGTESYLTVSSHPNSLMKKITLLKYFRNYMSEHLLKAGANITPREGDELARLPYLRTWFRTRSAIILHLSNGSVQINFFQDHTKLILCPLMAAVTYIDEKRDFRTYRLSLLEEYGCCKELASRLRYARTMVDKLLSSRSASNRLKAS
Sfp PPTase inh = qHTS Assay for Inhibitors of Bacillus subtilis Sfp phosphopantetheinyl transferase (PPTase). 4'-phosphopantetheinyl transferase ffp (Bacillus subtilis), Q9F4F7. Biochemical Sfp PPTase activity, qHTS. Potency, µM, without a hit: largest response in the series, negative = inhibition, usual class: inhibitors. 3.5% of 310,000 active. AID 1490, 2009;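 also: the enzyme is Sfp with the accession as filed and its product quenches rhodamine fluorescence; 0% = enzyme reaction without inhibitor and -100% = no enzyme wells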
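With Hepes-Na pH 7.6 buffer containing 10 mM MgCl2, Sfp (15 nM) modified BHQ-2-YbbR (12.5 uM) using rhodamine-CoA (5 uM). Two reads 30 minutes apart at 525/598 nm yielded each well's rate.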
* hit, by the source's call; ? = inconclusive; . = no result given; [ ] = another dose, or the depositor's remark. Unless noted, calls follow the shape of the dose curve; as a rule, active = well fitted curve in the direction sought with a large enough effect; inconclusive = small, poorly fitted or top-dose-only effect, or another doubt; inactive = no such curve, though single readings can be large; an effect the other way counts as inactive or inconclusive. Unless noted, % is scaled to controls: 0 for no effect and ±100 for the full control effect; potency is read from the fitted curve at half-maximal effect.

SMILES	ALDH1A1 inh	VP16 counter	RORgamma inh	PLK1 PBD block	Sfp PPTase inh
O=C(NCc1ccco1)C(c1cccs1)N(Cc1ccccc1)C(=O)Cn1nnc2ccccc21 (stereo unspecified)	-5.6%	-17.2%	?	0.0%	-16.8%
CC(C)NC(=O)C1(C#N)C=C1c1ccccc1 (stereo unspecified)	.	.	.	-5.1%	.
CCOc1cc(NC(=O)c2ccccn2)c(OCC)cc1NC(=O)CC(C)C	-4.0%	4.0%	6.6%	21.2µM*	4.4%
O[C@@](CCN1CCCCC1)(c1ccccc1)[C@@H]1C[C@H]2C=C[C@@H]1C2	7.4%[20.9 µM]	-4.5%[17 µM]	3.3%[16.9 µM]	.	-0.1%
CC(=O)Nc1ccc(OS(=O)(=O)c2ccc(Cl)cc2)cc1	.	25.0%	1.7%	-0.5%	13.3%
CC(C)(C)C1CCC(=NNc2ncc(C(F)(F)F)cc2Cl)CC1 (stereo unspecified)	?	11.2µM*	28.2µM*	-6.7%	-4.5%
CCC(=O)NC(c1ccc(OC)c(OC)c1)c1cc(Cl)c2cccnc2c1O (stereo unspecified)	4.2%	-4.3%	-0.4%	-11.6%	56.2µM*
COc1ccccc1C(=O)N1CCN(S(=O)(=O)c2ccccc2)CC1	0.0%	-0.6%	11.2µM*	2.8%	16.0%
CC(C)C[C@H](NC(=O)c1[nH]cnc1C(=O)Nc1ccc(Cl)cc1)C(=O)OC(C)(C)C	.	3.98µM*	2.82µM*	-12.1%	25.3%
Fc1ccc(NC(=S)N2CCc3ccccc32)cc1	.	?	11.2µM*	-1.7%	4.1%
COc1cc([N+](=O)[O-])cc(/C=N/NC(=O)Cn2cncn2)c1O	.	-3.8%	?	-9.7%	16.1%
COc1ccc([C@]23Cc4cc(OC)c(OC)cc4C(O2)C2=C(CC4(CCCCC4)OC2=O)O3)cc1	.	5.4%[10 µM]	9.2%[10 µM]	.	0.8%
Cc1cnn(CCC(=O)NNC(=S)Nc2ccc(F)cc2)c1	4.7%	2.82µM*	0.447µM*	-3.0%	14.4%
Cc1nc(NCc2ccccc2)c2nc(-c3ccccc3)n(CCN(C)C)c2n1	?	-11.5%	-32.3%	.	6.1%
CCC(C)(C)n1nnnc1CN(Cc1cccs1)Cc1cc2cc(OC)ccc2[nH]c1=O	?	5.4%	?	-2.3%	-1.8%
C/C(Cl)=C/Cn1c(N2CCCC2)nc2c1c(=O)[nH]c(=O)n2C	.	-1.7%	-7.6%	-1.4%	7.1%
C#Cc1ccccc1OCCCN1CCC(C(O)(c2ccccc2)c2ccccc2)CC1	.	.	.	-1.8%	.
Nc1nc(N)c(N=O)c(Nc2cccc(Cl)c2)n1	.	.	.	-6.9%	.
CN1CCN(C(=O)/C=C/c2ccccc2)CC1	.	1.9%	5.9%	1.3%	4.8%
COc1ccc2nc(C)cc(SCC(=O)N/N=C/c3ccc(O)c(O)c3)c2c1	28.2µM*	1.3%	-17.9%	-5.4%	-19.8%
CCc1nc2ccc(C(=O)Nc3cc(-c4ccccc4)ccc3OC)cn2c1N(CCN(C)C)CC1CC1	.	.	.	-4.7%	.
COc1cc(CN2CCNC(=O)C2CC(=O)N(C)CCC2CCOCC2)cc(OC)c1 (stereo unspecified)	.	7.7%	-40.2%	26.7µM*	8.7%
Cc1n[nH]c(C)c1C(=O)CC1(O)C(=O)N(Cc2ccccc2)c2ccc(Br)cc21 (stereo unspecified)	10µM*	-1.9%	40.3%	-3.4%	-3.1%
Cc1cccc(Oc2ncnc(N)c2[N+](=O)[O-])c1C	18.3%	-0.1%	-6.5%	-4.1%	8.1%
CCN(CC)S(=O)(=O)c1ccc2oc(C(=O)NC(C)C)c(C)c2c1	?	-1.0%	7.5%	26.7µM*	-12.4%
SMILES	ALDH1A1 inh	VP16 counter	RORgamma inh	PLK1 PBD block	Sfp PPTase inh
COC(=O)C(C)CCCC(C)CCCC(C)CCCC(C)C (stereo unspecified)	.	7.0%	21.2%	.	7.5%
Cc1c(-n2c(SCC(=O)C(C)(C)C)nc3ccccc3c2=O)c(=O)n(-c2ccccc2)n1C	4.8%	1.0%	24.0%	-11.3%	4.8%
COc1ccc(/C=N/NC(=S)Nc2ccccc2)cc1COc1ccc(F)cc1F	0.7%	1µM*	0.631µM*	?	-14.8%
Cc1ccc(NC(=O)CCl)cc1S(=O)(=O)N1CCCCCC1	1.5µM*	?	11.2µM*	-15.6%	-20.6%
CN(CC(=O)NC(c1ccccc1)c1ccccc1)Cc1nc2ccccc2c(=O)[nH]1	-4.7%	12.6µM*	?	3.0%	0.0%
CC(C)c1ccc(NC2CCCN(C(=O)c3ccsc3)C2)cc1 (stereo unspecified)	.	1.5%	-33.0%	-0.8%	7.3%
COc1ccc(O[C@H]2C=C[C@@H](c3ccccc3)O[C@H]2COC(=O)CC/C(C)=N\O[C@@H](C)c2cn([C@H](CO)Cc3ccccc3)nn2)cc1	3.5%[13.5 µM]	-2.4%[10 µM]	-0.1%[10 µM]	.	22.7%
N#CCCSc1ccccc1NC(=O)c1ccc(S(=O)(=O)N2CCCC2)cc1	2.51µM*	1.8%	36.1%	.	5.62µM*
O=c1[nH]cnc2c1sc(=S)n2-c1ccccc1	10µM*	.	2.1%[0.365 µM]	7.52µM*	17.8µM*
COC(=O)CN1C(=O)C(O)(CC(=O)c2ccc(C)cc2)c2cc(Br)ccc21 (stereo unspecified)	20µM*	-11.7%	?	-4.6%	-10.1%
COc1cc(C2SCCS2)cc(Br)c1Oc1ncccc1[N+](=O)[O-]	?	-5.2%	31.3%	-2.0%	10.0%
COc1ccc(C(=O)NC(=S)N2CCCc3ccccc32)cc1OC	?	-14.0%	-44.0%	-29.5%	?
Cc1nc(N2CCCCC2)sc1C(=O)c1ccc(SCCO)c([N+](=O)[O-])c1	12.6µM*	-5.5%	43.1%	8.44µM*	-25.9%
Cc1ccc(-n2c(COc3cccc(C)c3)n[nH]c2=S)cc1	0.2%	?	?	-4.8%	-24.9%
COc1cccc(/C=N/NC(=O)C(=O)N/N=C/c2cccc(OC)c2O)c1O	11.3%	-7.2%	19.5%	-12.6%	13.3%
